Screen size: about 340,000 compounds; about 490 (0.14%) were called active. This is one part of a sample in which actives are shown more often than they occur. A number with no mark means an inactive call. No stated cut-off is given here; in the data, active means inhibition above about 12%; inconclusive means no clear call, values can overlap the other calls; inactive means below about 7.3%.

Chain of Kelch-like ECH-associated protein 1 (Homo sapiens) (Q14145 whole entry, looked up, the tested form may be a part): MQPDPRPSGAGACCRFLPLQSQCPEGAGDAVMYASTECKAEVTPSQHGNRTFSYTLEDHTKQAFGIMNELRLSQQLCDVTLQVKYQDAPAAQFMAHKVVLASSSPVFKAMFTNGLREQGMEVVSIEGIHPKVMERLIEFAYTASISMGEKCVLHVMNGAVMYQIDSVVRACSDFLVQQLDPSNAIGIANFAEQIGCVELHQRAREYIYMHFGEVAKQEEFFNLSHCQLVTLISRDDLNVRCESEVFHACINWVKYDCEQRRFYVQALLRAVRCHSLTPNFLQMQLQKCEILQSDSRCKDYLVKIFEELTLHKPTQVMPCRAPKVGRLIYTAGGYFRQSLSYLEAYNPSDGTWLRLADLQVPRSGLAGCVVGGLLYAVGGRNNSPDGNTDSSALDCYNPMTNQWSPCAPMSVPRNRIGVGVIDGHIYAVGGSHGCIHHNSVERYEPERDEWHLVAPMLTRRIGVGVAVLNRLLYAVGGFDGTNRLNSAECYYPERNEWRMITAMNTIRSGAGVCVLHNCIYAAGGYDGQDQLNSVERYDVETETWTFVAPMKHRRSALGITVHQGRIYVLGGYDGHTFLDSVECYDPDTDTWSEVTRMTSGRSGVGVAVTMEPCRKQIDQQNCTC

This test has as its target Kelch-like ECH-associated protein 1 (Homo sapiens) (UniProt Q14145). The test is described as follows: Keap1-Nrf2 protein-protein interaction inhibitors, primary screen, biochemical, fluorescence polarization, single point (AID 504523).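 Further: human Keap1 Kelch domain with fluorescein labeled Nrf2 9mer peptide probe; 0% = neutral control wells and 100% = peptide positive control.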 As to conditions: Keap1 Kelch-Nrf2 peptide fluorescence polarization, 1536-well; at 9.4 µM; stronger effect = higher value.
Take `COc1ccccc1CCNC(=O)CN1C(=O)NC2(CCCC2)C1=O`: the inhibition is -5.6%. With `CCCC(=O)Nc1ccc(C(=O)NCCCn2ccnc2)cc1` the figure was 6% (active). With `Cn1c(=O)c2c(SCC(=O)N3CCOCC3)nc(C3CC3)nc2n(C)c1=O` the figure was -7.01%; with `CCCC(NC(=O)c1ccccc1)c1nc2ccccc2n1Cc1ccc(C(=O)OC)o1` (centres undefined), -2.49%; with `Cc1nnc(SC(C)C(=O)Nc2ccc(S(=O)(=O)NC3CCCCC3)cc2)s1` (centres undefined), -0.0585%. With `Nc1c(C(=O)O)cnn1-c1ccccc1` the figure was 1.79%. As to `O=C(Nc1ccccn1)C1CCN(S(=O)(=O)c2ccccc2)CC1`, the inhibition is -4.55%. For `O=C(O)CC(Cn1cnnn1)c1ccccc1` (centres undefined), the inhibition was 20.2% (active). Regarding `O=C(NCCS(=O)(=O)NCc1ccc(Cl)cc1)c1ccccc1`, the inhibition was -4.29%. With `COC(=O)c1ccc(NC(=S)Nc2cccc(C)n2)cc1` the figure was 1.2%. With `O=C1Nc2ccc([N+](=O)[O-])cc2C1=Nc1cccc(CO)c1` the figure was 2.07%; with `NC(=O)c1ccccc1N=Cc1ccc2ccccc2c1`, -5.11%; with `COc1ccc(Nc2nc(-c3cccnc3)nc3ccccc23)cn1`, 20.8% (active). With `CCCNc1c(N)c(=O)c1=O` the figure was -1.65%; with `CC(C)=N/N=C1/NC(=O)C(Cc2ccccc2)S1` (centres undefined), -5.03%.

With `COC(=O)/C=C\C(=O)Nc1cccc([N+](=O)[O-])c1`, the inhibition was 8.41%.

`Cc1ccc2c(c1)N(CC(=O)N1CCC(C)CC1)C(=O)c1cccnc1O2`: the inhibition was -0.762%. With `O=C(NCc1cccs1)C1CCN(S(=O)(=O)c2ccc3c(c2)OCCO3)CC1` the figure was -2.29%; with `Cc1cc(C)nc(N2C(=O)CC(Cc3ccccc3)C2=O)n1` (centres undefined), 2.94%; with `Cc1cccc2cc3c(N)c(C(=O)N4CCCc5ccccc54)sc3nc12`, -5.05%. On to `CCOC(=O)N1CCN(C(=O)COC(=O)c2cccc(S(C)(=O)=O)c2)CC1`, for which the inhibition was 1.11%. As for `CN1C(=O)c2cccc3c(N)ccc(c23)C1=O`, the inhibition is 16.4% (active). With `COc1ccc(CCNCC(O)Cn2ccc3ccccc32)cc1OC` (centres undefined) the figure was -7.66%; with `COC(=O)C1=C(C)NC2=C(C(=O)c3ccccc32)C1c1ccc(-c2ccc(C(=O)O)cc2)o1` (centres undefined), -21.3%; with `CCN(CC)CCCC(C)n1c2nc(=O)[nH]c(=O)c-2nc2cc(Cl)ccc21` (centres undefined), 152% (active). For `O=C(CSc1n[nH]c(-c2cccs2)n1)N1CCCCC1`, the inhibition is -2.81%. On to `N#CCc1c[nH]c2ccc([N+](=O)[O-])cc12`, for which the inhibition is 0.344%. For `CC(C)C(NS(=O)(=O)c1cccs1)C(=O)Nc1nc(C(C)(C)C)cs1` (centres undefined), the inhibition is 1.11%.

For the compound `Cc1ccccc1CNC(=O)CCC(=O)N1Cc2ccccc2Oc2ncccc21`, the inhibition was 0.575%. Turning to `CC1Cc2cc(/C(O)=C3\C(=O)C(=O)N(Cc4cccnc4)C3c3ccccc3F)ccc2O1` (centres undefined), the inhibition is -1.04%. For the compound `c1ccc2c(c1)OCCOCCOCCO2`, the inhibition was 1.51%. The value for `CCSc1nc(C)c(CCOc2cccc(C)c2)c(=O)[nH]1` was 1.88%. The value for `O=C(C1=C(O)C(=O)N(CCOCCO)C1c1ccccn1)c1cccs1` (centres undefined) was 5.97%; that for `CC1(C)C(C=C(Cl)Cl)C1C(=O)NC(O)C(=O)c1ccccc1` (centres undefined) was 1.65%. With `CN(C)c1ccc(C(=S)N2CCN(C(=S)Nc3ccc(Cl)cc3)CC2)cc1` the figure was 1.08%; with `COc1ccc(NS(=O)(=O)c2cc(NC(=O)CC(=O)c3ccc([N+](=O)[O-])cc3)ccc2C)cc1`, -4.68%; with `C=CCn1c(SCc2cccc(F)c2)nc2cc(C(=O)N3CCC(C(N)=O)CC3)ccc2c1=O`, -4.14%. For the compound `CCN(CC)Cc1c(C(=O)N/N=C/c2cccc(OCc3ccc(F)cc3)c2)nnn1-c1nonc1N`, the inhibition is 2.94%.

`N#Cc1cccc(CSc2ncnc(N)n2)c1`: the inhibition is -4.01%. The value for `CCC1CCc2c(sc(NC(C)=O)c2C#N)C1` (centres undefined) was -1.96%; that for `Cc1ccc(S(=O)(=O)CCC(=O)OCC(=O)N(C)Cc2ccccc2)cc1` was -7.11%; that for `O=C(CCc1ccccc1)NNc1ccc(F)cc1` was 12.6% (active). The value for `COc1ccc(C2NC(=O)C(=O)/C2=C(\O)c2ccc(Cl)cc2)cc1OC` (centres undefined) was -0.168%; that for `CC(C(=O)O)N1C(=O)c2cccc3cccc1c23` (centres undefined) was -0.759%.

Take `C=C(C)C1CC=C(C)/C(=N\NC(=O)CNc2ccccc2OC)C1` (centres undefined): the inhibition is 0.164%. Turning to `CCOCCc1c(O)nc(SCC(=O)NCc2ccco2)[nH]c1=O`, the inhibition was -1.62%. The value for `O=C1[C@H]2[C@@H](c3ccc(F)cc3)N3C(=O)N(c4ccc(C(F)(F)F)cc4)C(=O)[C@@]3(Cc3ccccc3)[C@H]2C(=O)N1C1CCCCC1` was -3.09%; that for `COc1ccc(OC)c(S(=O)(=O)Nc2ccccc2F)c1` was -3.36%; that for `CCS(=O)(=O)Nc1ccc(C(=O)NCCSc2ccccc2)cc1` was -1.14%.

Turning to `CCCN(CC(=O)Nc1ccccc1OC)C(=O)CCC(=O)c1ccc(F)cc1`, the inhibition was -3.76%. The value for `CCN(CC)CCN1C(=O)C2C(C(=O)Nc3ccc(Br)cc3)C3C=CC2(O3)C1C(=O)NC1CCCCC1` (centres undefined) was -0.939%; that for `Cc1nn(C)cc1N1C(=O)c2cccc3c(N)ccc(c23)C1=O` was 71% (active); that for `COc1ccccc1CNC(=O)C1Cc2ccccc2C(=O)O1` (centres undefined) was 0.554%. With `CC(=O)c1cc(C#N)c(SCC(=O)Nc2nccs2)nc1C` the figure was -4.52%; with `Cc1ccccc1OCC(=O)NCC(=O)OCC(=O)c1ccc2ccccc2c1`, -0.965%. As for `Cc1ccc(S(=O)(=O)N2[C@@H](c3cccc4ccccc34)C(C(=O)O)=C[C@H]2C(C)(C)C)cc1`, the inhibition was 6.06%. With `OCCC1CN(Cc2cccc(O)c2)CCN1CCc1ccccc1` (centres undefined) the figure was -6.53%.

In the case of `O=C(OCC(=O)N(CCc1ccccc1)Cc1ccccc1)c1ccccc1[N+](=O)[O-]`, the inhibition is 1%.

Turning to `Nc1ccccc1SC(C[N+](=O)[O-])c1ccccc1` (centres undefined), the inhibition is -4.52%.

The record behind these values is PubChem BioAssay AID504523 (Broad Institute, 2011).
